# Reference: PubChem BioAssay (NCI)
# This is part of a sample that, as a whole, favours compounds with a hit. Of some 83,000 tested, about 20% had one in any assay.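 Method: cells in 96-well plates; compound added at one concentration; 48 h incubation; percent growth measured; values under 10 scored active.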 Calls of active or inactive are those of the source.
# Tested on: CCRF-CEM leukemia
# Test: NCI-60 one-dose screen, 48 h (100 = growth as untreated, 0 = no growth, -100 = all killed)
# Conditions: 10 µM unless noted
# Procedure: Growth inhibition of the CCRF-CEM human tumor cell line is measured as a screen for anti-cancer activity. Cells are grown in 96 well plates and exposed to the test compound for 48 hours. Compounds are tested at a single concentration, which is 10^-5 M for most compounds. The reported endpoint is percent growth (GI% or GIPRCNT), where numbers from 0 - 100% represent growth inhibition, and numbers from -100% - 0 represent cell death. For example, a value of 40 represents 60% growth inhibition. A value of 0 means no net growth occurred over the course of the experiment. A value of -40 indicates 40% of cells at the beginning of the experiment died by the end of the experiment. A value of -100 means all cells are dead at the end of the experiment.
# NCI-60 Human Tumor Cell Lines Screen was performed using the standard one-dose NCI protocol, which is described in more detail at https://dtp.cancer.gov/discovery_development/nci-60/default.htm.
# Compounds with GIPRCNT values below 10 were considered active. Activity score was based on GIPRCNT using the following formula: […]
# Score is 0 for GIPRCNT values of 100 or above, 50 for GIPRCNT values of 0, and 100 for GIPRCNT values of -100.
row,SMILES,growth
1,COc1ccc(S(=O)(=O)Nc2c(/C=C\c3cc(OC)c(OC)c(OC)c3)ccc(OC)c2O)cc1OC,12% (inactive)
2,O=c1[nH]c2ccc([N+](=O)[O-])cc2c(=O)o1,96.1% (inactive)
3,Nc1cc2nc3ccccc3nc2cc1N,94% (inactive)
4,O=NN1CCCc2cccc(O)c21,30.2% (inactive)
5,CCCCCSC1C2C(=O)C(Br)=CC13CCNc1c(O)c4c5c(c13)=[N+]2CCC=5C=N4 (stereo not given),-13.5% (active)
6,C[N+]12CN3CN(CN(C3)C1)C2,73.8% (inactive)
7,COc1ccc(-n2c(C)nc3cc(OC)c(OC)cc3c2=O)cc1OC,98.1% (inactive)
8,COc1ccc(/C=C\c2cc(OC)c(OC)c(OC)c2)cc1OCC(=O)Nc1nc2ccc(C(F)(F)F)cc2s1,25.4% (inactive)
9,O=C(O)C(Cl)(Cl)C(F)(F)F,100% (inactive)
10,CC(=O)OC1CCC2C3CCC4=C/C(=N/OC(=O)c5ccc(N(CCCl)CCCl)cc5)CCC4(C)C3CC(C)C12 (stereo not given),14.8% (inactive)
11,C1CCC2(CC1)OOCNCOO2,99.5% (inactive)
12,CNC(=O)Oc1ccc2c(c1)OCO2,111% (inactive)
13,Brc1ccc2c(c1)c(-c1nc(-c3c[nH]c4ncccc34)cs1)cn2CCN1CCCCC1,50.8% (inactive)
14,COc1ccc(/C=C/c2cc(OC)c(OC)c(OC)c2)cc1NC(=O)/C=C/c1ccc(F)cc1,11% (inactive)
15,C#C[C@]1(OC(=O)CCCCCC)CC[C@H]2[C@@H]3CCC4=CC(=O)CC[C@@H]4[C@H]3CC[C@@]21C,41.2% (inactive)
16,CC(C)=CC1C(C(=O)OCc2cccc(Oc3ccccc3)c2)C1(C)C (stereo not given),102% (inactive)
17,CN1C(=O)C(=Cc2cn(CCCCCCn3c4ccccc4c(=O)c4ccccc43)c3ccccc23)C(=O)N(C)C1=O,109% (inactive)
18,Cc1ccc(S(=O)(=O)C(Cl)(Cl)Cl)cc1,82.7% (inactive)
19,Cc1cc(N(CCCl)CCCl)ccc1C=Nc1cccnc1,61.4% (inactive)
20,Nc1ccc(-c2nc3cc(F)ccc3[se]2)cc1F,44.8% (inactive)

row,SMILES,growth
1,CCCCCCC(=O)NC1=C(N2CC2)C(=O)C(NC(=O)CCCCCC)=C(N2CC2)C1=O,50.7% (inactive)
2,CC[C@H](C)[C@H](NC(=O)C12C3C4C1C1C2C3C41NC(C)=O)C(=O)N(C)[C@H](C[C@@H](OC(C)=O)c1nc(C(=O)N[C@@H](Cc2ccccc2)C[C@H](C)C(=O)OC)cs1)C(C)C (stereo not given in full),12.2% (inactive)
3,CC(=O)O[C@H](C[C@H](C(C)C)N(C)C(=O)[C@@H](NC(=O)[C@H]1CCCCN1C)C(C)C)c1nc(C(=O)N[C@@H](Cc2ccccc2)C[C@H](C)C(=O)O)c(CCOCc2ccccc2)s1,9.38% (active)
4,CC(C)=CCc1c(O)c(C(=O)CC(C)C)c(O)c2c(-c3ccccc3)cc(=O)oc12,23.6% (inactive)
5,ClCCN(CCCl)c1ccc(-n2cnc3c(Cl)ncnc32)cc1,13.1% (inactive)
6,CC(=O)O[C@H]1CC[C@H]2[C@@H]3CC=C4c5nc(-c6ccccc6)sc5CC[C@]4(C)[C@H]3CC[C@]12C,28.4% (inactive)
7,NC(=O)CNc1ccc([As]=[As]c2ccc(NCC(N)=O)cc2)cc1 (stereo not given),10.9% (inactive)
8,NC(=O)C(Br)c1ccccc1 (stereo not given),60.6% (inactive)
9,CC(=O)[O][Hg][c]1c(N)c(C)cc(C)c1F,-6.01% (active)
10,COC1OC(CO)C(O)C(O)[CH]1[Hg][O]C(C)=O (stereo not given),96.1% (inactive)
11,COc1ccc(C(=O)c2cc(OC)c(OC)c(OC)c2)cc1OC(C)=O,13.8% (inactive)
12,O=C(c1cccc(O)c1O)c1cn(Cc2ccc(F)cc2)c2cccc(O)c12,4.35% (active)
13,CC1[C@H](C)OC(=O)CC(O)CC(O)CC(O)CCC(O)C(O)C[C@]2(O)CC(O)C(C(=O)O)C(CC(OC3O[C@H](C)[C@@H](O)[C@H](N)[C@@H]3O)/C=C/C=C/C=C/C=C/CC/C=C/C=C/[C@H](C)[C@H]1O)O2 (stereo not given in full),90.6% (inactive)
14,O=C1NC(=O)C(=Cc2cn(C(=O)c3ccccc3)c3ccccc23)C(=O)N1,104% (inactive)
15,CCOC(=S)S[C@H]1C[C@@H]2[C@H](CC[C@]3(C)C(=O)CC[C@@H]23)[C@@]2(C)CCC(=O)C=C12,107% (inactive)
16,CCOP1(=O)CC(C)=C(Cl)C(P(=O)(OCC)OCC)C1 (stereo not given),-27.5% (active)
17,C/C(=C\c1ccn(-c2ccc(N)cc2C(F)(F)F)n1)[C@@H]1C[C@@H]2O[C@]2(C)CCC[C@H](C)[C@H](O)[C@@H](C)C(=O)C(C)(C)[C@@H](O)CC(=O)O1,16.3% (inactive)
18,Cc1cc(N(CCCl)CCCl)ccc1C=Nc1ccccc1-c1ccccc1,54.2% (inactive)
19,c1ccc(CSC(c2ccccc2)c2ccccc2)cc1,117% (inactive)
20,O=[As](O)(O)c1ccccc1[As](=O)(O)O,110% (inactive)
